Screens (PubChem BioAssay)
L929 necroptosis: inhibitors of zVAD-triggered necroptosis, primary screen, L929 cells. L929 zVAD necroptosis rescue, ATP luminescence, 24 h; with zVAD 60 µM. viability rescue, % at 10 µM. hit rate 0.38% among 220,000;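 active = activation, scaled between plate controls, above about 75%, limit read from the data; inactive = activation under that limit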
TNF necrop inh: inhibitors of TNF-alpha triggered necroptosis, primary screen, cell-based, Jurkat FADD-/-, single concentration; Jurkat FADD-/- TNF necroptosis rescue, ATP luminescence, 24 h; 0 = TNF only, 100 = no-TNF cells; hit rate 0.068% among 220,000; activation (protection from cell death), % at 10 µM; AID 463075, 2010;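 active = activation, meaning protection from cell death, of at least 50% relative to plate controls; inactive = activation below 50%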;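 note: necroptosis triggered by 40 ng/mL TNF-alpha added together with compound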
HSF-1 act: HSF-1 activators, primary screen, NIH3T3-HGL cells, MG132 stress, luminescence, single point. NIH3T3-HGL HSF-1 luciferase reporter, 8 h; 100% = twice DMSO control signal. AID 504408, 2011. activation, % at 9 µM. hit rate 1.7% among 300,000;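 active = mean replicate activation of at least 50% with a set share of replicates each reaching 50%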
Hsp70 activator: Hsp70 transcriptional activators, primary screen, cell-based, HeLa, Hsp70 promoter luciferase, luminescence, 10 µM; hit rate 0.04% among 200,000; HeLa Hsp70 promoter luciferase reporter; scaled: vehicle 0, proteasome-inhibitor control 100%; activation, % at 10 µM;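 active = activation above the mean across all tested compounds plus 3 SD, cutoff set per campaign, cut at about 5.5% in these data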
Hits are given with their value; i = inactive; nt = no result given. Compounds with a hit are over-represented: about 1.9% of the library has one in this group of screens.

SMILES	L929 necroptosis	TNF necrop inh	HSF-1 act	Hsp70 activator
CCC(C)(C(=O)NC1CCCCC1)N(Cc1ccco1)C(=O)c1ccccn1 (centres undefined)	i	i	i	i
CC(C)c1nnc(NC(=O)CCC(=O)N2CCN(c3ccccc3F)CC2)s1	nt	nt	i	nt
COc1ccc(-c2cc(C(=O)Nc3ccccc3F)on2)cc1	i	i	54	i
O=[N+]([O-])c1cc(Cl)ccc1NCCNS(=O)(=O)c1ccccc1	i	i	55	i
CCOc1cccc(/C=C/c2ccc3cccc(O)c3n2)c1O	nt	nt	i	nt
C=CCc1ccccc1OCC(O)CN1CCN(CCN2C(=O)c3cccc4cccc(c34)C2=O)CC1 (centres undefined)	i	i	61.3	i
O=C(NC(=S)Nc1ncc(Br)cc1Br)c1ccccc1	nt	nt	76	nt
N=C1SCC(=O)N1c1nc(-c2ccccc2)cs1	i	i	i	i
Cc1ccccc1OCC(=O)NCCCNC(=O)c1cccnc1	nt	nt	56.1	nt
Cc1ccc(CNC(=O)CSc2c3c(nc4ccc(Cl)cc24)CCCC3)o1	i	i	120	i
Cc1ccc(NC(=O)CSc2ncccc2C(=O)Oc2cccc([N+](=O)[O-])c2)cc1Cl	i	i	82.2	i
CC(=O)Nc1ccc(NC(=O)CS(=O)(=O)c2cn(CC(=O)N3CCC(C)CC3)c3ccccc23)cc1	nt	nt	i	nt
Cc1ccc(-c2ccc(=O)n(CC(=O)N3CCN(c4cc(Cl)ccc4C)CC3)n2)cc1	i	i	i	i
Cc1ccc(CNC(=O)C2CCC(=O)N(Cc3ccc(Cl)cc3)C2)cc1F (centres undefined)	nt	nt	56	nt
C=C1CCC[C@]2(C)C[C@H]3OC(=O)C(CNC(CC)CO)[C@H]3CC12 (some centres undefined)	nt	nt	142	nt
COc1cccc(CN2CCN(Cc3cccn3-c3cccnc3)CC2CCO)c1 (centres undefined)	i	i	56	i
O=C(Nc1nccs1)c1ccc(CSc2ccccc2)o1	nt	nt	63.4	nt
Cc1nnc(SC(C)C(=O)Nc2c(C)n(C)n(-c3ccccc3)c2=O)n1N (centres undefined)	i	i	i	i
COc1ccc2c(C)nc(Nc3nc(-c4ccccc4)cc(=O)[nH]3)nc2c1	i	i	94.6	nt
CCCOc1ccc(OCCSc2nnc(N)s2)cc1	i	i	125.0	i
CC(=O)Nc1ccc(NC(=O)c2nc(S(=O)(=O)Cc3ccccc3)ncc2Cl)cc1	nt	nt	i	nt
O=[N+]([O-])c1ccccc1N/N=C/c1ccccc1	nt	nt	i	nt
CCn1nc(C(=O)OCC(=O)NCC(C)C)c2ccccc2c1=O	i	i	i	i
Cc1ccc(NC(=O)c2sc(Cl)nc2-c2ccccc2)cc1C	i	i	61.0	i
O=C(CSc1nnc(-c2ccc(Br)o2)n1Cc1ccccc1)c1ccccc1F	i	i	72	i
SMILES	L929 necroptosis	TNF necrop inh	HSF-1 act	Hsp70 activator
CCOc1ccc(N2C(=O)C(Cl)=C(Nc3ccccc3O)C2=O)cc1	i	i	66.7	i
O=C(N/N=C/C(Br)=C/c1ccccc1)c1cnccn1	i	i	259	nt
CC(=O)/C(=C/c1ccccc1)C(=O)Nc1ccccc1C	i	i	54.7	i
CCC(=O)Nc1nc(-c2ccc3c(c2)OCCO3)cs1	i	i	i	i
Cn1c(SCc2ccccc2F)nc2cccnc21	i	i	63	i
COc1cc(Cl)c(C)cc1NC(=O)CSc1ccc(C)cc1	i	i	80	i
Cc1ccc(Cn2c(=O)oc3ccccc32)cc1	i	i	i	i
O=[N+]([O-])c1ccccc1N/N=C/c1c[nH]c2ccccc12	i	i	150.2	i
CC(=O)N1N=C(c2ccc(C)cc2)OC1c1ccc(Br)cc1 (centres undefined)	i	i	57	i
CCOC(=O)c1csc(COc2ccc(OC)cc2)n1	i	i	64	nt
COc1ccc(N2CCN(C(=O)CCc3c[nH]c4ccccc34)CC2)cc1	i	i	i	i
COc1ccc(C(=O)NCc2nnc(SCC(=O)N3CCc4ccccc43)n2C2CCCCC2)cc1	i	i	i	i
Cc1cccc(Cc2nnc(CCC(=O)N(C)CCc3ccccc3)o2)c1	nt	nt	64	nt
COc1ccc(-c2csc(N3CCSCC3)n2)cc1	nt	nt	i	nt
O=C(Nc1ccc2c(c1)CCCN2C(=O)c1ccco1)c1cc([N+](=O)[O-])ccc1Cl	nt	nt	74	nt
Cc1cccc(C)c1NC(=S)NC(=O)c1ccc(Br)o1	i	i	i	i
CC(NCC(=O)NCCc1ccc(S(N)(=O)=O)cc1)c1ccc(F)cc1 (centres undefined)	nt	nt	52.5	nt
O=C(Nc1ccccc1)c1ccc(CSc2ncccn2)cc1	i	i	87.1	i
COc1ccccc1S(=O)Cc1ccc(C(=O)NCCc2ccc(Cl)cc2)o1 (centres undefined)	i	i	i	i
COc1ccc(S(=O)(=O)N(CC(=O)NCc2cccnc2)c2ccc(C)cc2)cc1OC	nt	nt	i	nt
CCOC(=O)N1CCN(S(=O)(=O)c2ccc(F)c(C(=O)Nc3ccc(C)c(Cl)c3)c2)CC1	nt	i	i	i
CCOc1ccc(NC(=O)[C@H](Cc2ccccc2)NC(=O)C2CCNCC2)cc1	nt	nt	i	nt
COCCN(C(=S)Nc1cccc(C)c1)C(C)c1cccnc1 (centres undefined)	i	i	i	i
O=S1(=O)c2cccc3cccc(c23)N1Cc1nnc(-c2ccccc2Br)o1	i	i	73.4	i
CCC(c1nnnn1CCc1ccccc1)N(Cc1ccco1)Cc1cc2cccc(C)c2[nH]c1=O (centres undefined)	i	i	90	i
SMILES	L929 necroptosis	TNF necrop inh	HSF-1 act	Hsp70 activator
COc1ccc(Cl)cc1NC(=O)C1CC(=O)N(C2CCCCC2)C1 (centres undefined)	nt	nt	i	nt
Cc1c(N(C(=O)c2ccccn2)C2(C(=O)NC3CCCC3)CCCCC2)c(=O)n(-c2ccccc2)n1C	i	i	i	i
Cc1cc(-c2nnc(CCC(=O)N(C)CCc3ccccc3)o2)no1	i	i	i	nt
O=C(Nc1ccc(C2SCCS2)cc1)c1ccccc1	i	i	54	nt
CCSc1nc2ccccc2n1C(=O)/C=C/c1ccc(OC)c(OC)c1	i	i	81.8	i
COC(=O)c1sc(N)c(C(=O)OC)c1Cn1ncc(Cl)c(Cl)c1=O	nt	nt	61.3	nt
CC(C)N1CCc2c(sc(NC(=O)c3ccc([N+](=O)[O-])o3)c2C(N)=O)C1	nt	nt	110.5	nt
CSCCC(NC(=O)c1ccccc1Br)C(=O)N1CCCCCCC1 (centres undefined)	nt	nt	i	nt
Cc1ccc(CNC(=O)CS(=O)(=O)Cc2nc(-c3ccccc3F)oc2C)cc1	nt	nt	57	nt
Cc1ccc(CN2CCN(C(=O)CC(C)C)CC2)cc1	nt	nt	i	nt
CC(C)(C)c1ccc(OCCCC(=O)Nc2ccc(S(N)(=O)=O)cc2)cc1	i	i	56	i
